For some assays here: Potency and affinity values are given separately. Active and inactive are the calls of the source.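 How the source made its calls, unless noted: active means membrane potential signal rise above negative control mean plus 3 SD in both duplicates, also active in the earlier TRPC4 screen; inactive means the rest.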
How the values were obtained:
[1] = test system: TRPC4 beta (transient receptor potential cation channel C4), mouse; experiment: activators of mouse TRPC4 channel, confirmation, cell-based, Fluo4 calcium, HEK293 TRPC4beta/mu-opioid, duplicates, 10 µM (AID 2426;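 active means fluorescence ratio normalized to control raised more than 50% in primary screen plus both repeat runs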;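 on activation: percent rise of integrated ratio over buffer wells lacking compound which define 0%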); conditions: Fluo4 calcium fluorescence, at 10 µM; stronger effect = higher value
[2] = test system: transient receptor potential cation channel C4 beta (TRPC4), mouse; experiment: activators of mouse TRPC4 channel, confirmation, cell-based, second round, Fluo4, HEK293 TRPC4beta/mu-opioid, 1 µM (AID 2461;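 active means primary screen active and over 50% activation in each of two duplicate runs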;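 on activation: 0% = wells without test compound as baseline of integrated fluorescence ratio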); conditions: Fluo4 calcium fluorescence, at 1 µM; stronger effect = higher value
[3] = test system: TRPC4 (transient receptor potential cation channel C4 beta), mouse; experiment: positive allosteric modulators of mouse TRPC4, confirmation, cell-based, second round, Fluo-4, HEK293 TRPC4beta/mu-opioid, 1 µM (AID 2554;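 active means primary screen hit whose fluorescence ratio, in both repeats, exceeds the weak agonist control mean by 3 SD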); conditions: DAMGO EC20, Fluo-4 calcium flux, at 1 µM; stronger effect = higher value
[4] = test system: TRPC4 beta (transient receptor potential cation channel C4), mouse; experiment: positive allosteric modulators of mouse TRPC4, confirmation, cell-based, Fluo-4, HEK293 TRPC4beta/mu-opioid (AID 2555;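 active means primary screen hit whose calcium fluorescence ratio, in both repeats, exceeds the weak agonist control mean by 3 SD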); conditions: DAMGO EC20, Fluo-4 calcium flux, at 10 µM; stronger effect = higher value
[5] = target: Short transient receptor potential channel 4 (Mus musculus) (UniProt Q9QUQ5); experiment: inhibitors of mouse TRPC4 channel, confirmation, cell-based, Fluo4, HEK293 TRPC4beta/mu-opioid (AID 2636;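 active means calcium signal cut by more than 3 SD below the full-agonist control yet still positive, in both repeats and the earlier primary screen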); conditions: DAMGO, Fluo4 calcium flux, at 10 µM; stronger effect = higher value
Chain of Short transient receptor potential channel 4 (Mus musculus) (Q9QUQ5 whole entry, looked up): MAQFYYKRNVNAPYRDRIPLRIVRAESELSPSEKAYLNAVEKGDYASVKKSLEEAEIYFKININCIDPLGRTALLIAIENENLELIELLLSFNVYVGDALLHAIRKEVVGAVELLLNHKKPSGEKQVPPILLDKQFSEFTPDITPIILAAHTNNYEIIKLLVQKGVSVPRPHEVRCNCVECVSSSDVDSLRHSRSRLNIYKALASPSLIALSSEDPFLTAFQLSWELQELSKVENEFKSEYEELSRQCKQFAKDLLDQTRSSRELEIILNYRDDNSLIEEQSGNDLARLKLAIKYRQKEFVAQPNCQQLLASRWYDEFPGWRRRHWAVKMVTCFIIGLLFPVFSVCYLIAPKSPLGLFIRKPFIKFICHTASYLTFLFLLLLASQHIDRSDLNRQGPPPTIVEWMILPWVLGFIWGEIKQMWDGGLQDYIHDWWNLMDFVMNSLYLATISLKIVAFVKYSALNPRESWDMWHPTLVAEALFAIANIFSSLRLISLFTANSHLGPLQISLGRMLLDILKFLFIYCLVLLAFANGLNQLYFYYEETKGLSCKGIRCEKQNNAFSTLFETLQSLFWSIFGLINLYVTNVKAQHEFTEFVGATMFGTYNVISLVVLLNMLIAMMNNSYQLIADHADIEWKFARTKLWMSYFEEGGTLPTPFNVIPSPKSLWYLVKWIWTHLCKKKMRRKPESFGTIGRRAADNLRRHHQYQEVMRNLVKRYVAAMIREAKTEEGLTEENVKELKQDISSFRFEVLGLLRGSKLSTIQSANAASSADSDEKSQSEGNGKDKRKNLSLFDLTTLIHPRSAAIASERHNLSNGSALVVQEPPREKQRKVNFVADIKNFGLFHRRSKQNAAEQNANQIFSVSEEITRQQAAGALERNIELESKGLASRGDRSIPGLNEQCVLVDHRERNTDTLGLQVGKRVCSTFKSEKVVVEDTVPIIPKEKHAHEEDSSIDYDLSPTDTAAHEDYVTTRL

[6] = target: Short transient receptor potential channel 4 (Mus musculus) (UniProt Q9QUQ5); experiment: inhibitors of mouse TRPC4 channel, confirmation, cell-based, second round, Fluo4, HEK293 TRPC4beta/mu-opioid, 1 µM (AID 2637;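 active means calcium signal ratio cut to more than 3 SD under the fully stimulated control mean yet still positive, in both repeats and the primary screen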;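 on inhibition: percent of integrated ratio relative to wells lacking test compound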); conditions: Fluo4 calcium flux, DAMGO, at 1 µM; stronger effect = higher value
[7] = target: Short transient receptor potential channel 4 (Mus musculus) (UniProt Q9QUQ5); experiment: TRPC4 positive allosteric modulators, dose response, cell-based, HEK293 TRPC4/mu-opioid, Fluo-4 calcium, EC20 DAMGO (AID 434941;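 active means earlier screen potentiator hit that boosts the TRPC4 ion channel at some dose, with a dose response; inactive means no potentiation, no dose response, or not a prior hit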;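 further: calcium entry triggered by an EC20 dose of DAMGO at the co-expressed mu-opioid receptor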)
[8] = target: Short transient receptor potential channel 6 (Mus musculus) (UniProt Q61143); experiment: inhibition of mouse TRPC6 channel, confirmation, selectivity assay for TRPC4 inhibitor project, cell-based, HEK293, membrane potential dye, duplicate (AID 434948;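 active means active in primary screen and both duplicates, each dropping signal beyond three positive-control SD with fluorescence still positive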); conditions: HEK293 TRPC6, membrane potential dye fluorescence, at 10 µM, stimulated with maximal-effect acetylcholine; stronger effect = higher value
Chain of Short transient receptor potential channel 6 (Mus musculus) (Q61143 whole entry, looked up): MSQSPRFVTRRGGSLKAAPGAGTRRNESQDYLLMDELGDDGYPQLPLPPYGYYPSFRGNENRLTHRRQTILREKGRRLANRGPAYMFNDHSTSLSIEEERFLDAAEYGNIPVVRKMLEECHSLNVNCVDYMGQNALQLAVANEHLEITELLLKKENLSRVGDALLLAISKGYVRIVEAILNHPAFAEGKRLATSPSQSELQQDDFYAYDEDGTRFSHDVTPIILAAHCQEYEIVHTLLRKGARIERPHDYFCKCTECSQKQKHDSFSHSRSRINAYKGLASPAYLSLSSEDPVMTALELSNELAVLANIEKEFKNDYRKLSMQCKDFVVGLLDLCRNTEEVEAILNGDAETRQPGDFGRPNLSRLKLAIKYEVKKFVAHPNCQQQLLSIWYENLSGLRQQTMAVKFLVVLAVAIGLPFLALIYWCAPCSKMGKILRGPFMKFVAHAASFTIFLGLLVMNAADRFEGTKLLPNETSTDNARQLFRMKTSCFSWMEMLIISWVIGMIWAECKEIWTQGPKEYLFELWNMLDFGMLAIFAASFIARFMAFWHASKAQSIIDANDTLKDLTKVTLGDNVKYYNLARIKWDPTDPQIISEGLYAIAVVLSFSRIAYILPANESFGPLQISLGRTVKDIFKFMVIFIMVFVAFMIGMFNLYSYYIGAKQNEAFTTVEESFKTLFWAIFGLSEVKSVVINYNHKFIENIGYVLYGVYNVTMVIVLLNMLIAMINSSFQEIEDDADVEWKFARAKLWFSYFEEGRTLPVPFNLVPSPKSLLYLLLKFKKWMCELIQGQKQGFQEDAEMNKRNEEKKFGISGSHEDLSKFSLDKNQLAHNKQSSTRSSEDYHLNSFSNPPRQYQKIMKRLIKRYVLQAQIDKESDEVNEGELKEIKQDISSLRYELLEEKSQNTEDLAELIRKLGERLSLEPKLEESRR

[9] = target: Short transient receptor potential channel 6 (Mus musculus) (UniProt Q61143); experiment: activation of mouse TRPC6 channel, confirmation, selectivity assay for TRPC4 activator project, cell-based, HEK293, membrane potential dye, duplicate (AID 434950); conditions: HEK293 TRPC6, membrane potential fluorescence, at 10 µM; stronger effect = higher value;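 on activation: 0% = buffer only wells and 100% = acetylcholine maximal-effect wells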
[10] = target: Short transient receptor potential channel 6 (Mus musculus) (UniProt Q61143); experiment: TRPC6 potentiation by TRPC4 potentiator hits, confirmation, selectivity assay for TRPC4 potentiator project, HEK293 cells, membrane potential dye, duplicate (AID 434952;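 active means compound raising the membrane signal above positive-control mean plus 3 SD in both repeats, and a primary screen hit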); conditions: HEK293 TRPC6, membrane potential dye fluorescence, at 10 µM, maximal acetylcholine added after compound; stronger effect = higher value
[11] = target: Short transient receptor potential channel 4 (Mus musculus) (UniProt Q9QUQ5); experiment: calcium flux activators in TRPC4/5HT1a cells, counter-screen for TRPC4 activator project, cell-based, second counter screen, HEK293 TRPC4/5HT1a, Fluo-4 (AID 434977;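 active means calcium signal rise above buffer-control mean plus 5 SD in both duplicates, and also a hit in the primary screen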;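 on activation: plate controls were assay buffer for no effect and maximal serotonin response for full effect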); conditions: Fluo-4 calcium flux, at 10 µM; stronger effect = higher value
[12] = calcium flux inhibitors in TRPC4/5HT1a cells, confirmation, counter-screen for TRPC4 inhibitor project, cell-based, second counter screen, HEK293 TRPC4/5HT1a, Fluo-4 (AID 434978;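 active means primary screen active whose calcium signal fell more than 3 SD beyond the full-serotonin control mean in both duplicate plates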;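 on outcome: serotonin given first at submaximal then at maximal dose after compound preincubation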); conditions: Fluo-4 calcium flux, at 10 µM, serotonin added to trigger calcium flux; stronger effect = higher value
[13] = test system: TRPC4 (mouse), co-expressed with 5HT1a in HEK293; experiment: calcium flux potentiators in TRPC4/5HT1a cells, confirmation, counter-screen for TRPC4 potentiator project, cell-based, second counter screen, HEK293 TRPC4/5HT1a, Fluo-4 (AID 434979;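 active means signal rise over 3 SD above mean of control wells given weak agonist, in both repeats and first screen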); conditions: Fluo-4 calcium flux, at 10 µM, serotonin added at its EC20 dose; stronger effect = higher value
[14] = calcium flux activation in mu-opioid HEK293 cells, confirmation, counter-screen for TRPC4 activator project, cell-based, HEK293 mu-opioid receptor line (AID 449723;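 active means hit in primary screen, with calcium signal over 5 SD above buffer well mean in both duplicates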;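 further: counter screen cells carry the mu-opioid receptor alone and lack TRPC4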); conditions: Fluo-4 calcium fluorescence, at 10 µM; stronger effect = higher value
[15] = calcium flux enhancement in mu-opioid HEK293 cells, confirmation, counter-screen for TRPC4 allosteric potentiator project, cell-based, HEK293 mu-opioid receptor line (AID 449724;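 active means calcium signal rise more than 3 SD above the low-dose agonist control mean, in both duplicate plates and the primary screen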); conditions: Fluo-4 calcium flux, at 10 µM, compound added before EC20 DAMGO stimulus; stronger effect = higher value
[16] = target: Short transient receptor potential channel 4 (Mus musculus) (UniProt Q9QUQ5); experiment: mouse TRPC4 channel inhibitors, dose response, cell-based, HEK293 TRPC4/mu-opioid, Fluo-4 calcium (AID 434942;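 active means primary screen inhibitor hit that blocks the TRPC4 channel at some tested dose, yielding a dose curve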)
[17] = thallium flux activation in parental CHO cells, counter-screen for KCNQ1 potentiator project (AID 493006;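 active means duplicate-averaged activation above buffer control mean plus 5 SD of those controls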;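 on activation: fluorescence ratio of max minus min over baseline after K+ and Tl+ depolarization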); conditions: parental CHO-K1 cells, FluxOR thallium flux, at 10 µM; stronger effect = higher value
[18] = target: Potassium voltage-gated channel subfamily KQT member 1 (Homo sapiens) (UniProt P51787); experiment: KCNQ1 potassium channel potentiators, confirmation, FluxOR thallium flux, CHO cells, duplicates (AID 493007;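 active means potentiation averaged over duplicate wells exceeding buffer-only control mean by more than 3 SD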;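 on outcome: cells depolarized by a potassium plus thallium sulfate stimulus after compound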;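 on potentiation: 0% = buffer-only wells and 100% = R-L3 activator control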); conditions: KCNQ1 cell line, FluxOR thallium flux fluorescence, at 10 µM; stronger effect = higher value, % of reference activator effect, buffer zero
Chain of Potassium voltage-gated channel subfamily KQT member 1 (Homo sapiens) (P51787 whole entry, looked up): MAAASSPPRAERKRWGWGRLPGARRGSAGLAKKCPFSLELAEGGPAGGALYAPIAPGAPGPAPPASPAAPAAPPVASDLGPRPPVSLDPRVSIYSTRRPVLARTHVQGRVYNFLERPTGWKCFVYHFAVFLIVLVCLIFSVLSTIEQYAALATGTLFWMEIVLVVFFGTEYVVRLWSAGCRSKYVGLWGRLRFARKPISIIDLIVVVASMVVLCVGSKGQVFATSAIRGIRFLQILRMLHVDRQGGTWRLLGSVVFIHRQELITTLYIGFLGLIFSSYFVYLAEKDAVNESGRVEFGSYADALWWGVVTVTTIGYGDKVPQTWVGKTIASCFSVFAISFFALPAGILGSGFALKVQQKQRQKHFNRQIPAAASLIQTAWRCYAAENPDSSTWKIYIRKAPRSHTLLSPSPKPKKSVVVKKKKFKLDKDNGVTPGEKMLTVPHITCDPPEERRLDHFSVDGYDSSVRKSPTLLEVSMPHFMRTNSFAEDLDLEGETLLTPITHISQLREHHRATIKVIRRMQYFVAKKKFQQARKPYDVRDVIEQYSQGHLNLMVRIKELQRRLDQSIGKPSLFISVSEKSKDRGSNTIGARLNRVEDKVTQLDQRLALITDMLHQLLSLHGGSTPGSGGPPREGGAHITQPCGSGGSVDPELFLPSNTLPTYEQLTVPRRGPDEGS

[19] = target: Potassium voltage-gated channel subfamily KQT member 2 (Rattus norvegicus) (UniProt O88943); experiment: rat KCNQ2 channel potentiation, selectivity assay for KCNQ1 potentiator project, KCNQ2-CHO-K1 cells (AID 493009;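 active means mean duplicate potentiation above the buffer control mean plus 5 SD of buffer wells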;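 further: assay conditions were tuned for KCNQ1 rather than KCNQ2 modulators; signal is max minus min fluorescence divided by baseline after thallium stimulus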); conditions: FluxOR thallium flux fluorescence, at 10 µM; stronger effect = higher value, scaled: buffer 0, activator control 100
Chain of Potassium voltage-gated channel subfamily KQT member 2 (Rattus norvegicus) (O88943 whole entry, looked up): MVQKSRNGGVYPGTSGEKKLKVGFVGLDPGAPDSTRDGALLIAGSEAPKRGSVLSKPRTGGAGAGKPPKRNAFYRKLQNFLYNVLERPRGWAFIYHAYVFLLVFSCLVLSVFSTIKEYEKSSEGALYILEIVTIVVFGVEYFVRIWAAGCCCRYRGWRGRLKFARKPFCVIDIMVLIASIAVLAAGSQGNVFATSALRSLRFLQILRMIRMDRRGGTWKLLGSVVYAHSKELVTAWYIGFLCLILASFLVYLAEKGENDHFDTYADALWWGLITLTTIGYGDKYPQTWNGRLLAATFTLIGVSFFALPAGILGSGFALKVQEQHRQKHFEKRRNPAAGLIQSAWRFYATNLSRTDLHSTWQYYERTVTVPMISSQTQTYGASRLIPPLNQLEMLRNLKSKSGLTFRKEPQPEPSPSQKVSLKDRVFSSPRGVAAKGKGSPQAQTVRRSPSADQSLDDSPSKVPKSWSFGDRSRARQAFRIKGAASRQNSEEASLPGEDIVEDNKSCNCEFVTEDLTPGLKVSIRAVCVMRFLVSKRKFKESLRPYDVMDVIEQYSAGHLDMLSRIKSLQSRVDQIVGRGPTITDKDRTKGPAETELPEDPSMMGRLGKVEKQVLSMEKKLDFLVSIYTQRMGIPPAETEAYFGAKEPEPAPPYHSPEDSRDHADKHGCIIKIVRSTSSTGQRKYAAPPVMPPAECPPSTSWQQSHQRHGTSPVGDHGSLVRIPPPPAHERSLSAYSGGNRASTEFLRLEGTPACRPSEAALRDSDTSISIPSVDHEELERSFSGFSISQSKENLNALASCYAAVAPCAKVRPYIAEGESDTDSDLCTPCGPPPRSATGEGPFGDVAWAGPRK

[20] = target: Potassium voltage-gated channel subfamily KQT member 1 (Homo sapiens) (UniProt P51787); experiment: KCNQ1 channel current potentiators, confirmation, orthogonal assay for KCNQ1 potentiator project, IonWorks patch clamp, KCNQ1-CHO cells (AID 493184;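 active means current rise at least 3 SD above the untreated control mean in each of two repeat wells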;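 on current potentiation: percent change of the same well's current before compound addition so 0% = no change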); conditions: automated patch clamp current, at 10 µM; stronger effect = higher value

CCn1c(SCC(=O)c2cc(C)n(CC3CCCO3)c2C)nc2ccccc21 (centres undefined)
active: inhibition [5] 69% | activation [9] 65%
inactive: outcome [1] | outcome [2] | outcome [3] | outcome [4] | outcome [6] | outcome [7] | outcome [8] | outcome [10] | outcome [11] | outcome [12] | outcome [13] | outcome [14] | outcome [15]

CN(C)C(CNC(=O)Cc1cccc(C(F)(F)F)c1)c1ccccc1 (centres undefined)
active: activation [1] 129% | activation [2] 142% | activation [9] 31%
inactive: outcome [3] | outcome [4] | outcome [5] | outcome [6] | outcome [7] | outcome [8] | outcome [10] | outcome [11] | outcome [12] | outcome [13] | outcome [14] | outcome [15]

CCNC(=S)N1CCC(C(O)(c2ccccc2)c2ccccc2)CC1
active: activation [1] 117% | inhibition [5] 96% | activation [9] 41.5%
inactive: outcome [2] | outcome [3] | outcome [4] | outcome [6] | outcome [7] | outcome [8] | outcome [10] | outcome [11] | outcome [12] | outcome [13] | outcome [14] | outcome [15]

Cc1onc(-c2ccccc2)c1C(=O)NNC(=S)NC(=O)c1ccc(F)cc1
active: activation [1] 201% | activation [9] 27.5% | activation [11] 110% | activation [14] 58.7% | current potentiation [20] 16.2%
inactive: outcome [2] | outcome [3] | outcome [4] | outcome [5] | outcome [6] | outcome [7] | outcome [16] | outcome [8] | outcome [10] | outcome [12] | outcome [13] | outcome [15] | outcome [17] | outcome [18] | outcome [19]

COc1ccc(C(=O)NC(=S)NNC(=O)c2cccc(C)c2)cc1
active: activation [1] 142% | activation [9] 27% | activation [11] 133% | activation [14] 40.2% | potentiation [18] 128% | potentiation [19] 227%
inactive: outcome [2] | outcome [3] | outcome [4] | outcome [5] | outcome [6] | outcome [7] | outcome [16] | outcome [8] | outcome [10] | outcome [12] | outcome [13] | outcome [15] | outcome [17] | outcome [20]

COC(=O)C1=NN(C(=O)c2ccc(C)cc2)C(O)(c2ccc(Cl)cc2)C1 (centres undefined)
active: activation [1] 160% | activation [9] 315% | activation [11] 96.9% | activation [14] 67.6% | activation [17] 602% | potentiation [18] 280%
inactive: outcome [2] | outcome [3] | outcome [4] | outcome [5] | outcome [6] | outcome [7] | outcome [16] | outcome [8] | outcome [10] | outcome [12] | outcome [13] | outcome [15] | outcome [20]

Cc1onc(-c2ccccc2)c1C(=O)NNC(=S)NC(=O)/C=C/c1ccccc1
inactive: outcome [1] | outcome [2] | outcome [3] | outcome [4] | outcome [6] | outcome [7] | outcome [8] | outcome [10] | outcome [13] | outcome [15]
active: inhibition [5] 77% | activation [9] 32.5% | activation [11] 39.7% | inhibition [12] 19.2% | activation [14] 14.8%

CC1CN(C(=O)c2ccc(NS(=O)(=O)c3ccc(C(C)(C)C)cc3)cc2)CC(C)O1 (centres undefined)
active: activation [1] 63% | activation [9] 39.5% | activation [11] 30.9% | activation [14] 16.1%
inactive: outcome [2] | outcome [3] | outcome [4] | outcome [5] | outcome [6] | outcome [7] | outcome [16] | outcome [8] | outcome [10] | outcome [12] | outcome [13] | outcome [15] | outcome [17] | outcome [18] | outcome [19] | outcome [20]

CCOC(=O)C1(CCc2ccccc2)CCN(Cc2ccc(O)cc2)CC1
inactive: outcome [1] | outcome [2] | outcome [3] | outcome [4] | outcome [6] | outcome [7] | outcome [8] | outcome [10] | outcome [11] | outcome [12] | outcome [13] | outcome [14] | outcome [15]
active: inhibition [5] 88% | activation [9] 69%

CCCCC(=O)NNC(=S)NC(=O)C(c1ccccc1)c1ccccc1
inactive: outcome [2] | outcome [3] | outcome [4] | outcome [5] | outcome [6] | outcome [7] | outcome [16] | outcome [8] | outcome [10] | outcome [12] | outcome [13] | outcome [15] | outcome [17] | outcome [18] | outcome [19] | outcome [20]
active: activation [1] 122% | activation [9] 42% | activation [11] 96.7% | activation [14] 31.6%

CN(C)/C=C1\C(=O)N(c2ccc([N+](=O)[O-])cc2)N=C1c1ccccc1
active: activation [1] 76% | inhibition [5] 85% | activation [11] 68.6% | inhibition [12] -1.74%
inactive: outcome [2] | outcome [3] | outcome [4] | outcome [6] | outcome [7] | outcome [8] | outcome [9] | outcome [10] | outcome [13] | outcome [14] | outcome [15]

Cc1ccc(C2(O)CN(c3ccccc3)C3=[N+]2CCS3)cc1 (centres undefined)
active: inhibition [5] 97% | inhibition [6] 79% | activation [9] 48%
inactive: outcome [1] | outcome [2] | outcome [3] | outcome [4] | outcome [7] | outcome [8] | outcome [10] | outcome [11] | outcome [12] | outcome [13] | outcome [14] | outcome [15]

Cc1ccccc1Nc1nc(NCc2ccco2)c2ccccc2n1
active: inhibition [6] 41% | inhibition [8] 43.5% | inhibition [12] 36.9%
inactive: outcome [1] | outcome [2] | outcome [3] | outcome [4] | outcome [5] | outcome [7] | outcome [9] | outcome [10] | outcome [11] | outcome [13] | outcome [14] | outcome [15]

Cc1onc(-c2ccccc2)c1C(=O)NNC(=S)NC(=O)c1ccc(Br)cc1
active: activation [1] 263% | activation [11] 190% | activation [14] 70.7%
inactive: outcome [2] | outcome [3] | outcome [4] | outcome [5] | outcome [6] | outcome [7] | outcome [16] | outcome [8] | outcome [9] | outcome [10] | outcome [12] | outcome [13] | outcome [15] | outcome [17] | outcome [18] | outcome [19] | outcome [20]

Source: PubChem BioAssay
